Results on five sequences are retold here after article PMC7862700, “An all-to-all approach to the identification of sequence-specific readers for epigenetic DNA modifications on cytosine”.

ETV6, sequence (P41212 whole entry, the tested form may be a part): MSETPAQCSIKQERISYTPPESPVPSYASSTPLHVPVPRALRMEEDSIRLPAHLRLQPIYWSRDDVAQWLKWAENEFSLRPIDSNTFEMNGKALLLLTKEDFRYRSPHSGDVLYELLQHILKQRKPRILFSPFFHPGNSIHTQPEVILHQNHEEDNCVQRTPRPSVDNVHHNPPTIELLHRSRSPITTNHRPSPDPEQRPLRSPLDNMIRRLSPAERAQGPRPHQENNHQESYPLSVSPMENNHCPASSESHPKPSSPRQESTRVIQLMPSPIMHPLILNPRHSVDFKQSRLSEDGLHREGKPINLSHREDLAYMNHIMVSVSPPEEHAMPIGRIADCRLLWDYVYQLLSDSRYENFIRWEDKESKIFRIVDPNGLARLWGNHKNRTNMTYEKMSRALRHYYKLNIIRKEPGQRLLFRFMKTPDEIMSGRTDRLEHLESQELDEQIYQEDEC

The test concerns the target ETV6 (Homo sapiens, UniProt P41212 1-452). Kind of test: DAPPL (digital affinity profiling via proximity ligation, sequencing); 10 mM Tris-HCl pH 7.5, 50 mM NaCl, 1 mM DTT, 4% glycerol, room temperature, 30 min; GST-TFs on glutathione beads, 16-mer random dsDNA library, 0.1% formaldehyde crosslink after washing; high values mean tight binding. To be noted: protein: recombinant; tags: N-terminal GST; dsDNA, one strand shown. An outline of the steps: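 Binding signal is defined as a hexamer's read frequency for one factor over its frequency for the tag-only sample. To obtain reads, GST-fused human transcription factors were expressed in yeast, captured on glutathione beads, barcoded with DNA and pooled with that sample. Pools met 200 nmole of a 16-mer random double-stranded DNA library in Tris/NaCl/DTT/glycerol buffer for 30 min at room temperature before washing, 0.1% formaldehyde crosslinking, proximity ligation (BsaI/T4 ligase, 1 h, 37 °C), PCR and Illumina NextSeq500 sequencing.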
Consider AGGGAA, for which the binding signal is 1.03 fold enrichment (6-mer frequency, TF over GST control).

On to GGTTAC, for which the binding signal was 1.02 fold enrichment (6-mer frequency, TF over GST control).

Take CACGGC: the binding signal is 1.05 fold enrichment (6-mer frequency, TF over GST control).

As for GCGACA, the binding signal was 1.04 fold enrichment (6-mer frequency, TF over GST control).

In the case of AGTAGC, the binding signal was 1.08 fold enrichment (6-mer frequency, TF over GST control).
